Data on 96 compounds can be found in PubChem BioAssay AID1159607 (Small Molecule Screening Facility, UW Madison, 2016).

The structures appear in SMILES notation. The whole screen tested about 70,000 compounds, of which about 400 (0.57%) were called active. This excerpt belongs to a sample that is enriched for actives. Unmarked numbers belong to inactive results. Cut-off read from the data, not from the text of the source: active = FP signal below about 40; inactive = the rest.

The test relates to RMI core complex (RMI1/RMI2) binding to FANCM MM2 peptide, human. Kind of test: disruptors of RMI1/RMI2 association with MM2 peptide – biochemical, fluorescence polarization, human, primary screen (AID 1159607). The settings on record: RMI core complex with F-MM2 peptide, at 33 µM, active compounds read low. In general terms: In fluorescence polarisation assays a small probe gives low polarisation when free and higher when bound to something large.
Consider `O=C(CN1C(=O)c2ccccc2C1=O)Nc1nnc(-c2ccco2)o1`, for which the FP signal (polarization) was 63.
As for `CN1C(=O)C(C)(C)COc2ccc(NC(=O)c3ccc(Br)cc3)cc21`, the FP signal (polarization) is 68.
The result for `COc1cc(-c2nnc(NC(=O)c3ccc([N+](=O)[O-])cc3)o2)cc(OC)c1OC` reads 54.
In the case of `Cc1ccc(C)c(NC(=O)CCS(=O)(=O)c2ccccc2)c1` it was 70.
With `Cc1noc(NS(=O)(=O)c2ccc(N/C=C(\C#N)c3nc4ccccc4n3C)cc2)c1C`, the FP signal (polarization) is 68.
The result for `COC(=O)c1c(N2C(=O)C3ON(c4ccc(Cl)cc4)C(c4ccco4)C3C2=O)sc(C)c1C` (stereo unspecified) reads 25 (active); that for `COc1ccc(Cl)cc1C(=O)Nc1nnc(-c2cccc([N+](=O)[O-])c2)s1`, 74.
As for `O=C(/C=C/c1cccc(F)c1)c1cccs1`, the FP signal (polarization) is 64.
With `Cn1nccc1-c1nnc(NC(=O)c2c(F)cccc2Cl)o1`, the FP signal (polarization) was 75.
For the compound `COc1ccc(CCS(=O)(=O)Nc2ccc3c(c2)N(C)C(=O)C(C)(C)CO3)cc1`, the FP signal (polarization) was 67.
As for `COc1cccc2cc(-c3cc(=O)oc4cc(OCC(=O)OC(C)(C)C)ccc34)c(=O)oc12`, the FP signal (polarization) was 67.
In the case of `O=C(O)/C=C/C(=O)Nc1ccc(Oc2ccc(Cl)cc2)cc1`, the FP signal (polarization) was 53.
Turning to `COc1ccc(CC(=O)Nc2ccc(SCC(=O)N3CCCC3)nn2)cc1OC`, the FP signal (polarization) was 61.
In the case of `CCc1nnc(C2CCN(S(C)(=O)=O)CC2)s1` it was 60.
On to `O=C1NC(=O)c2cc(S(=O)(=O)N(CCO)CCO)cc3cccc1c23`, for which the FP signal (polarization) was 56.
As for `COc1ccc2nc(-c3ccc(OC)c(NC(=O)c4ccccc4Cl)c3)cn2n1`, the FP signal (polarization) was 13 (active).
Regarding `Nc1c(C(=O)c2ccc(Cl)cc2)sc2nc(-c3cccs3)cc(C(F)(F)F)c12`, the FP signal (polarization) was 19.
`C=CCc1cccc2cc(C(=O)Nc3cc(OC)c(Cl)cc3OC)c(=O)oc12`: the FP signal (polarization) was 60.
The result for `O=C(Nc1ccccc1-c1nc2ccccc2s1)c1ccc(Cl)s1` reads 60.
For `COc1cccn(Cc2n[nH]c(=S)n2C)c1=O`, the FP signal (polarization) is 59.
The result for `CN(C)c1ccc(C=NS(=O)(=O)c2cccs2)cc1` reads 57; that for `CCOc1ccc(NC(=O)CC(NCCc2ccc(OC)cc2)C(=O)O)c([N+](=O)[O-])c1` (stereo unspecified), 51.
In the case of `CCOC(=O)c1sc(NC(=O)c2ccc(-c3ccccc3)cc2)nc1-c1ccccc1`, the FP signal (polarization) is 57.
In the case of `COCC(=O)Nc1ccc2c(c1)C(=O)N(C)c1cc(C)ccc1O2` it was 69; in that of `O=C(NCCn1ncc2c(=O)n(Cc3cccc([N+](=O)[O-])c3)cnc21)C1CC(=O)N(c2ccc(F)cc2)C1` (stereo unspecified), 71.
Regarding `Cc1cc(-c2nnc(NC(=O)CCCS(=O)(=O)c3ccc(F)cc3)o2)nn1C`, the FP signal (polarization) is 61.
On to `COc1ccc(C(=O)Nc2nc(-c3ccccc3)c(C)s2)cc1`, for which the FP signal (polarization) is 33 (active).
As to `Cn1c(SCC(=O)NCc2ccc(F)cc2)nc2cc(-c3ccccc3)sc2c1=O`, the FP signal (polarization) was 104.
Consider `Nc1cc(-c2ccccc2)no1`, for which the FP signal (polarization) was 63.
For `Cc1cccc(NC(=O)Nc2ccc(Nc3ccc(-n4cccn4)nn3)cc2)c1C`, the FP signal (polarization) is 85.
Regarding `CCc1cc(C(=O)c2ccc(OC)cc2)c(NC(=O)CN2CCN(C)CC2)s1`, the FP signal (polarization) is 69.
Turning to `COc1cc(-c2noc(-c3cc(-c4ccccc4)n[nH]3)n2)cc(OC)c1OC`, the FP signal (polarization) is 95.
Take `Cc1ccc(C(C)C)c(OCCCn2c3ccccc3c3nc4ccccc4nc32)c1`: the FP signal (polarization) is 27 (active).
With `CN1C(=O)c2ccc(NC(=O)c3ccn(C)n3)cc2C1=O`, the FP signal (polarization) is 71.
Turning to `CCOC(=O)N1CCc2c(sc(NC(=O)c3ccccc3I)c2C#N)C1`, the FP signal (polarization) is 63.
With `O=C(CSc1nnc(NC(=O)c2c(F)cccc2Cl)s1)Nc1ccc(Br)cc1`, the FP signal (polarization) is 61.
`Cc1ccc(C(=O)CSc2nnc3ccc4ccccc4n23)cc1C`: the FP signal (polarization) was 75.
For the compound `O=C(NCC1CCN(Cc2cccs2)CC1)c1ccco1`, the FP signal (polarization) is 72.
As for `Nc1cc(=O)[nH]c(SCC(=O)Nc2ccc(S(N)(=O)=O)cc2)n1`, the FP signal (polarization) was 61.
The result for `CC[N+](C)(CC)CCC[n+]1c(-c2ccccc2)c2cc(N)ccc2c2ccc(N)cc21` reads -45 (active); that for `COc1ccc(-c2cc(C(F)(F)F)n3nc(C(=O)Nc4cc5c(cc4[N+](=O)[O-])OCCO5)cc3n2)cc1`, 37.
The result for `N/C(CS(=O)(=O)c1ccc(Cl)cc1)=N/O` reads 56.
`CCC(CC)C(=O)Nc1nnc(SCc2cc(=O)c(OC(=O)c3ccc(S(=O)(=O)N(CC)CC)cc3)co2)s1`: the FP signal (polarization) was 53.
As for `O=C(CC1CCCCN1S(=O)(=O)c1cccs1)Nc1ncccn1` (stereo unspecified), the FP signal (polarization) is 69.
Regarding `CC(C)CCN1C(=O)C(C)(C)COc2ccc(NC(=O)Cc3ccc(F)cc3)cc21`, the FP signal (polarization) was 77.
In the case of `COc1ccc(OC)c(Nc2nc(CC(=O)Nc3nc4ccccc4s3)cs2)c1` it was 66.
For the compound `Cc1cc(-c2nnc(NC(=O)/C=C/c3ccccc3Cl)o2)nn1C`, the FP signal (polarization) was 63.
For the compound `Cc1cccc(NC(=O)Cn2c(C)cc(C)c(-c3nc(-c4ccc(F)cc4)no3)c2=O)c1C`, the FP signal (polarization) was 137.
Turning to `COCCN1C(=O)C2N=NN(c3ccccc3)C2C1=O` (stereo unspecified), the FP signal (polarization) is 66.
`Cc1ccc(S(=O)(=O)NCCCCCC(=O)Nc2ccncc2)cc1`: the FP signal (polarization) is 56.
As to `CN(C)c1ccc(CCCNC(=O)COc2ccc(Cl)cc2)cc1`, the FP signal (polarization) is 69.
`C=CCN(CC=C)S(=O)(=O)c1ccc(C(=O)Nc2nc(-c3ccc4ccccc4c3)cs2)cc1`: the FP signal (polarization) was 86.
`CCOC(=O)Cn1c(=NC(=O)c2ccnn2C)sc2cc(C(C)C)ccc21`: the FP signal (polarization) is 69.
Take `COc1ccc2nc(-c3ccc(NC(=O)c4c(F)cccc4Cl)cc3)cn2n1`: the FP signal (polarization) was 122.
The result for `COc1ccc(-c2nnc(NC(=O)/C=C/c3ccccc3Cl)o2)c(OC)c1` reads 35 (active).
`CCc1nnc(NC(=O)CSc2ccc3nc(-c4ccccc4)cn3n2)s1`: the FP signal (polarization) is 55.
In the case of `CC(C)Oc1ccc(C(=O)NCC(c2ccsc2)N2CCCCCC2)cc1` (stereo unspecified) it was 75; in that of `COc1ccc(CCNC(=O)c2cccc(NS(=O)(=O)c3cccc(F)c3)c2)cc1OC`, 72; in that of `O=C(CC1CCCCN1S(=O)(=O)c1ccc(F)cc1)NCc1ccc2c(c1)OCO2` (stereo unspecified), 68.
As to `CC1CCc2c(sc(NC(=O)c3cccc([N+](=O)[O-])c3)c2C#N)C1` (stereo unspecified), the FP signal (polarization) is 48.
In the case of `Cc1ccc(NC(=O)C(=O)Nc2cc(F)ccc2F)cc1N1CCCC1=O` it was 54.
`CN(C)C(C#N)c1cccc(Cl)c1Cl` (stereo unspecified): the FP signal (polarization) is 69.
On to `COc1ccc(-c2cc(=O)n(CC(=O)N3CCN(c4ccccc4OC)CC3)cn2)cc1`, for which the FP signal (polarization) was 65.
With `Cc1ccnc(NS(=O)(=O)c2ccc(NC(=O)c3ccc([N+](=O)[O-])o3)cc2)n1`, the FP signal (polarization) was 61.
As for `O=c1c2scc(-c3ccccc3)c2ncn1Cc1ccccc1`, the FP signal (polarization) is 64.
The result for `CS(=O)(=O)c1ccc(Nc2nc(C(=O)NC3CC3)cs2)cc1` reads 62; that for `COc1cccc2cc(C(=O)Nc3ccc4nc(N5CCN(C)CC5)sc4c3)oc12`, 64.
Turning to `CC1=NN(c2ccccc2)C(=O)C1=Cc1c(C)[nH]n(-c2ccccc2)c1=O`, the FP signal (polarization) was 53.
With `Cc1ccc(-c2nc(N3CCOCC3)sc2-c2ccc([N+](=O)[O-])cc2)cc1`, the FP signal (polarization) is 74.
As to `CCOC(=O)c1ccc2nc(NC(=O)/C=C/c3ccccc3Cl)sc2c1`, the FP signal (polarization) is 62.
For the compound `Cc1cc(C)c2nc(N(CCN(C)C)C(=O)/C=C/c3cccs3)sc2c1`, the FP signal (polarization) was 92.
In the case of `CCOC(=O)c1ccc(NC(=O)CSc2nnc(NC(=O)COc3ccc(Cl)cc3Cl)s2)cc1` it was 62.
For the compound `O=C(O)CCNC(=S)Nc1ccc(F)c(Cl)c1`, the FP signal (polarization) is 54.
In the case of `N#CC(C#N)=C1SCN(c2cccc(Cl)c2)CS1`, the FP signal (polarization) was -20 (active).
The result for `C=CCn1c(SCCC(=O)Nc2scc(-c3ccc(Cl)cc3)c2C(=O)OCC)nc2sc3c(c2c1=O)CCC(C)C3` (stereo unspecified) reads 84; that for `O=C(NCCN1CCN(c2ccc(F)cc2)CC1)C(=O)NC1CC1`, 62.
With `Cc1cccnc1N=Cc1cc(Cl)cc(Cl)c1O`, the FP signal (polarization) was 29 (active).
In the case of `C=Cc1cc2ccc(C)cc2nc1Cl`, the FP signal (polarization) was 58.
Regarding `N#CC(c1ccccc1)N1CCSCC1` (stereo unspecified), the FP signal (polarization) is 56.
Regarding `Nc1c(C(=O)c2cccc(Br)c2)sc2nc3c(c(-c4cccs4)c12)CCCC3`, the FP signal (polarization) is -15.
The result for `COc1ccc(C)c2sc(N(Cc3cccnc3)C(=O)/C=C/c3ccccc3)nc12` reads 55; that for `Cc1ccccc1OCCCn1c(C2CC(=O)N(C(C)(C)C)C2)nc2ccccc21` (stereo unspecified), 69; that for `CCSc1nnc(NC(=O)c2cc(=O)c(OC)co2)s1`, 64.
The result for `O=C(COc1ccc(Cl)cc1)Nc1ccc2c(c1)C(=O)NCCO2` reads 60; that for `COC1C=CC23c4cc5c(cc4CN(CC2O)[C@@H]3C1)OCO5` (stereo partly specified), 63; that for `COc1ccc(-c2nnc(NC(=O)CSc3ccc(Cl)cc3)s2)cc1`, 67.
`COC(=O)c1c(NC(=O)CCS(=O)(=O)c2ccc(Cl)cc2)sc2c1CCC(C)C2` (stereo unspecified): the FP signal (polarization) is 96.
Regarding `CSc1cccc(NC(=O)C(=O)NCCc2ccccc2)c1`, the FP signal (polarization) was 65.
For `COc1ccc2oc(-c3csc(NC(=O)C4COc5ccccc5O4)n3)cc2c1` (stereo unspecified), the FP signal (polarization) is 66.
`COc1ccc(Oc2cccc(Cl)c2CNC(=O)c2ccccc2N)cc1`: the FP signal (polarization) is 60.
`Cc1cc(-c2nnc(NC(=O)Cc3ccc(F)cc3)o2)n(C)n1`: the FP signal (polarization) was 70.
With `Cc1ccc(S(=O)(=O)Nc2ccc3c(c2)C(=O)NCCO3)c(C)c1`, the FP signal (polarization) was 64.
On to `COC(CC(=O)O)c1nc2ccccc2s1` (stereo unspecified), for which the FP signal (polarization) is 59.
Regarding `CSc1ccc2nc(NC(=O)c3ccc(S(=O)(=O)N4CCc5ccccc5C4)cc3)sc2c1`, the FP signal (polarization) is 70.
For the compound `Cn1nc(-c2ccc3ccccc3c2)c(=O)n(C)c1=S`, the FP signal (polarization) was 50.
Regarding `SCCc1nc2ccccc2[nH]1`, the FP signal (polarization) is 63.
